Screening data: PubChem BioAssay, National Center for Advancing Translational Sciences (NCATS)
An excerpt weighted towards active compounds, which were near 7.4% of everything screened.
FLuc modulator = firefly luciferase modulation, counter-screen for miR-21 project; Potency, µM (top dose mostly 57.5 µM), actives largely listed as inhibitors; AID 588342; P08659; 360,000 tested, 6.9% active; purified FLuc, Km substrates, luminescence inhibition; also: nearly all actives have a fitted effect of over 55% in size
Target sequence (P08659 whole entry, looked up): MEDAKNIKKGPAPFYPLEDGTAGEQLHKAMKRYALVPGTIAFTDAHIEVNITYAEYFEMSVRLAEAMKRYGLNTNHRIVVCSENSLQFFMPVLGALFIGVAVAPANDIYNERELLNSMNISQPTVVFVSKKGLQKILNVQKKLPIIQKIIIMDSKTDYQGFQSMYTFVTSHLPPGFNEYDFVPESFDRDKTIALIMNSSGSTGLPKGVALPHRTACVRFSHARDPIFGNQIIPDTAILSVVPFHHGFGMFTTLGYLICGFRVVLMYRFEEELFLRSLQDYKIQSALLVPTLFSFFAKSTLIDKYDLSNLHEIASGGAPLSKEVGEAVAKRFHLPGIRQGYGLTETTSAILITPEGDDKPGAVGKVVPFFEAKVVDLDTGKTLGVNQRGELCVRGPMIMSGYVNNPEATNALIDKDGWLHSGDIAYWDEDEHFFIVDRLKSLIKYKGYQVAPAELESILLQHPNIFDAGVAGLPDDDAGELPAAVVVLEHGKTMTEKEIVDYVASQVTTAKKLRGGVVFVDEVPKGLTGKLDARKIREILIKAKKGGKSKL
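Purified P. pyralis luciferase, 10 nM final, with Km-level 10 uM D-luciferin and 10 uM ATP in 50 mM Tris acetate pH 7.5, 10 mM Mg acetate, 0.01% Tween-20, 0.05% BSA; 6-point qHTS titration about 60 µM downward; luminescence read.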
SMN2 splice up = SMN2 splice variant enhancement; HEK293 SMN2-luciferase splicing reporter, luminescence, 30-36 h; Potency, µM (top dose mostly 46.1 µM), hits mostly activators; 210,000 tested, 2.8% active; also: nearly all actives have a fitted effect of over 55% in size
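HEK293 cells carry an SMN2 […]–luciferase reporter in which exon 7 inclusion puts luciferase in frame. Cells were plated 10-12 h before compound addition, then incubated 30-36 h at 37C. ONE-Glo luminescence was read; sodium butyrate at 4.5 mM final served as control.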
Rab9 promoter act = activators of Rab9 promoter; Huh7 Rab9 promoter-luciferase reporter, luminescence, 24 h; Potency, µM (top dose mostly 9.22 µM), hits mostly activators; 320,000 tested, 2.8% active; AID 485297; also: nearly all actives have a fitted effect of over 60% in size
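Cell-based reporter: Huh7 stable for Rab9 promoter-driven luciferase, plated in reduced-serum medium with 10% FBS at 1500 cells/well, compound-treated 24 h at 37 °C, luminescence read after 10 min reagent.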
ELG1 genotoxic = genotoxicity induction in ELG1-luciferase HEK293T cells; Potency, µM (highest dose often 46 µM), actives largely listed as activators; HEK293T ELG1-luciferase reporter, luminescence, 16 h; 330,000 tested, 1.3% active; also: nearly all actives have a fitted effect of over 60% in size
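DMSO vehicle served as control against compound-treated ELG1-luciferase HEK293T cells; exposure lasted 16 hr at 37 °C and 5% CO2, followed by ONE-Glo luminescence detection after 30 min.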
NPC1 promoter act = NPC1 promoter activation | Huh7 NPC1 promoter luciferase reporter, 24 h | Potency, µM (series often up to 9.22 µM), actives largely listed as activators | AID 485313 | 320,000 tested, 2.4% active; also: nearly all actives have a fitted effect of over 60% in size
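Readout is luciferase luminescence, reflecting NPC1 promoter activation in stably transfected Huh7 cells after 24 h compound exposure at 37 °C in reduced-serum medium with 10% FBS.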
A number is an active result; i = inactive; ? = inconclusive; nt = no result given; [ ] = another dose, or the depositor's remark. Calls follow the shape of the dose curve; as a rule, active = well fitted curve in the direction sought with a large enough effect; inconclusive = small, poorly fitted or top-dose-only effect, or another doubt; inactive = no such curve, though single readings can be large; an effect the other way counts as inactive or inconclusive.

SMILES	FLuc modulator	SMN2 splice up	Rab9 promoter act	ELG1 genotoxic	NPC1 promoter act
CCN(CC)c1ccc(/C=N/NC(=O)Cc2ccc(OC)c(OC)c2)cc1	?	nt	i	i	i
Cc1cccc(CNC(=O)c2ccc(Cn3c(SCc4ccccc4)nc4cccnc43)cc2)c1	9.5µM	nt	nt	nt	nt
O=C(CSc1nnc(-c2ccc(F)cc2)o1)N1CCCCC1	?	nt	?	21µM	?
CCc1c(C(=O)Nc2ccc(C)c(C)c2)[nH]c(C)c1C(C)=O	15µM	nt	3.2µM	?	?
Cc1nc2ncnn2c(C)c1CCC(=O)NCc1ccccc1Cl	i	i	nt	nt	nt
O=C(O)c1ccc(-c2nc(-c3ccccc3)cs2)cc1	6.01µM	10µM	1µM	i	1.41µM
CSc1ccccc1-c1nnc(-c2ccc(Cl)cc2Cl)o1	2.1µM	?	3.2µM	?	?
Cc1ccccc1Nc1c(-c2cccnc2)nc2cccc(C)n12	i	i	i	i	i
COc1ccc(NC(=O)CSC2=Nc3ccccc3C3=NC(CC(=O)NCc4ccc5c(c4)OCO5)C(=O)N23)cc1 (configuration not stated)	i	nt	nt	nt	nt
CC1=NN(c2ccccc2)C(=O)/C1=C\C=C\c1ccccc1	16.9µM	nt	i	i	i
CC(C)Oc1ccc(CNC(=O)c2ccc(NC(=O)c3nsc4ccccc34)cc2)cc1	7.6µM	nt	nt	nt	nt
CCOC(=O)COc1ccc2c(c1)c(C(C)=O)c(C)n2-c1ccc(OC)cc1	i	nt	i	i	i
CN(C)S(=O)(=O)c1cccc(NC(=O)COC(=O)c2cc3ccccc3oc2=O)c1	13µM	nt	3.2µM	9.2µM	3.5µM
CCOc1ccc(-c2ccc(SCC(=O)Nc3nnc(C)s3)nn2)cc1	0.301µM	?	?	i	?
CCOC(=O)c1sc2nc(C3CC3)cc(-c3ccc(F)cc3)c2c1N	i	i	i	i	i
C=Cc1ccc(N=Cc2c(O)ccc3ccccc23)cc1	19µM	nt	i	i	i
O=C(NC(=S)Nc1ccc2c(c1)OCCO2)c1ccccc1	1.2µM	7.1µM	0.89µM	?	0.63µM
CC(=O)c1c(C)[nH]c(C(=O)Nc2cccnc2)c1C	i	i	i	i	i
COc1ccccc1NC(=S)NNC(=O)c1cc(C)nn1C	?	i	i	i	i
CCN(CC)CCOC(=O)c1ccc(NC(=O)c2nn(-c3ccc(C)cc3)c(=O)c3c2c2ccccc2n3C)cc1	i	i	nt	nt	nt
N=c1oc2ccccc2cc1C(=O)NC1CCCCCC1	4.78µM	nt	i	?	?
c1ccc(-c2noc(-c3ccccc3-c3ccccc3)n2)cc1	i	i	i	i	i
COc1ccc(/C=N/NC(=O)c2cc(C34CC5CC(CC(C5)C3)C4)[nH]n2)cc1O	15.1µM	i	i	?	i
COc1cc(OC)cc(C(=O)Nc2cc(C)on2)c1	i	nt	i	i	i
CCC(=O)Nc1cc2nn(-c3ccccc3)nc2cc1Cl	0.67µM	0.89µM	0.28µM	0.52µM	0.32µM
SMILES	FLuc modulator	SMN2 splice up	Rab9 promoter act	ELG1 genotoxic	NPC1 promoter act
CCOc1cc(/C=C(\C#N)c2nc3ccccc3[nH]2)ccc1OC(C)C(=O)O (configuration not stated)	26.9µM	nt	i[1.84 µM]	i	i
Cc1cnc2c(c1SCC(=O)NCc1ccc(F)cc1)c(=O)n(C)c(=O)n2C	i	nt	nt	nt	nt
Cc1ccnc(NC(=O)CNC(=O)c2sc3ccccc3c2Cl)c1	12µM	nt	i	10.3µM	i
Cc1cc(C(=O)NCC(c2ccco2)N2CCCC2)c2ccccc2n1 (configuration not stated)	i	nt	i	i	i
O=C(NCCn1c(C(F)(F)F)nc2ccccc21)[C@H]1CCCN1c1nc(CN2CCCCC2)cs1	i	nt	i	i	i
Cc1ccc(S(=O)(=O)Nc2cc3c(cc2N2CCOCC2)n(C)c(=O)n3C)c(C)c1	i	i	nt	nt	nt
Cc1ccc(CSc2nnc(-c3cccc4ccccc34)o2)cc1	nt	nt	nt	i	nt
O=C(COc1ccc(C(=O)c2ccccc2)cc1)NCC1CCCCC1	i	i	i	i	i
O=C(NNC(=O)c1ccc2c(=O)n3c(nc2c1)CCC3)c1ccc(F)cc1	i	nt	i	i	i
CC(C)c1ccc(OCC(=O)NCC(c2ccc(Cl)cc2)N2CCOCC2)cc1 (configuration not stated)	i	nt	nt	nt	nt
CCCCC(=O)Nc1cnc(NC(=O)c2cccs2)cc1C	19µM	nt	2µM	?	3.16µM
CCCCn1c(N)c(N(CC)C(=O)COc2ccc(C#N)cc2)c(=O)[nH]c1=O	nt	nt	nt	i	nt
Cc1ccccc1Nc1c(-c2c[nH]c3ccccc23)nc2ccc(Cl)cn12	i	i	nt	nt	nt
CCOc1ccc(CCNC(=O)c2ccc3nc(N4CCC(C)CC4)sc3c2)cc1OCC	i	i	nt	nt	nt
COc1cc2ccccc2cc1C(=O)NC1CCCCC1	12µM	nt	?	i	i
O=C(NC(=S)NCC1CCCO1)c1ccccc1Br (configuration not stated)	i	i	i	i	i
COc1ccc(OC)c(CCNc2nc3ccccc3c3nc(-c4cccnc4)nn23)c1	i	i	nt	nt	nt
Cc1cc(/C=N\NC(=O)COc2cccc3cccnc23)c(C)n1-c1ccc(Br)cc1	4.8µM	i	i	i	i
O=C(CN1CCN(c2ccccc2F)CC1)N1CCc2ccccc21	i	nt	i	i	i
COc1ccc(C(=O)Nc2cc(C)c(NC(=O)c3ccccn3)cn2)cc1	1.07µM	nt	?	i	?
CCOc1ccc(C(=O)Nc2cc(-c3nc4ccccc4[nH]3)ccc2Cl)cc1[N+](=O)[O-]	?	i	i	i	i
CC(C)(C)N1C(=O)c2ccc(C(=O)Nc3ccc(C(=O)O)cc3)cc2C1=O	11µM	nt	i	i	i
CN(C)/C=N/c1sc2c(c1C#N)CCC2	i	i	i	i	i
O=C(Nc1nc2cc3c(cc2s1)OCCO3)C1=COCCO1	0.0536µM	nt	i	?	i
COc1ccc2nc(/C(C#N)=C\c3ccc(C(=O)O)cc3)[nH]c2c1	23.9µM	nt	i	i	i
SMILES	FLuc modulator	SMN2 splice up	Rab9 promoter act	ELG1 genotoxic	NPC1 promoter act
Cc1cccc(NC(=O)CSc2cn(CC(=O)N3CCC(C)CC3)c3ccccc23)c1C	i	nt	nt	nt	nt
COc1ccc2c(c1O)C(=O)c1ccccc1C2=O	?	nt	?	i	?
CCOc1cccc(CN2CCC(CCC(=O)NC3CC3)CC2)c1O	i	nt	i	i	i
CCCNC(=O)C(Cc1ccccc1)NC(=O)c1ccc(C(F)(F)F)cc1 (configuration not stated)	i	nt	i	i	i
Cc1ccnc(NS(=O)(=O)c2ccc(NC(=O)/C=C/c3cccs3)cc2)n1	?	i	i	i	i
O=C(CSc1nnc(CNC(=O)c2c(F)cccc2F)o1)Nc1ccc2c(c1)OCCO2	?	nt	i	i	i
CC(=O)c1c(C)nc(-c2ccc(Cl)cc2)nc1N=CN(C)C	?	11µM	2.8µM	9.2µM	4µM
Cc1cc(/C=C2\SC(=O)NC2=O)c(C)n1-c1ccc(N(C)C)cc1	i	nt	i	i	i
O=[N+]([O-])c1cccc(-c2csc(Nc3ccccc3)n2)c1	13µM	nt	?	i	i
COc1ccc2c(c1)CC/C2=N\OC(=O)c1cccc(C)c1	1.5µM	i	?	?	3.5µM
NS(=O)(=O)c1cccc(NC(=O)CSc2nnc(-c3ccccc3F)n2C2CC2)c1	i	nt	i	i	i
CCc1nc(Nc2cccc(O)c2)c2oc3ccccc3c2n1	19µM	nt	i	i	i
